Laboratory results as given in PubChem BioAssay (NCATS).
Results filed as inconclusive are left out. Where a call stands in place of a potency, no number is given. Values without a mark were called inactive. Active and inactive are the calls of the source. The call rests on the fitted dose curve; in most records, active means well fitted inhibition curve with a large enough effect; inconclusive means small, poorly fitted or top-dose-only effect; inactive means no such curve, though single readings can be large or run the other way.

Molecular target: Rap guanine nucleotide exchange factor 3 (Homo sapiens) (UniProt O95398)
Experiment: Counterscreen qHTS for antagonist of cAMP-regulated guanine nucleotide exchange factor 3 (EPAC1) (AID 1645888);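 further: fluorescence loss as bound BODIPY-GDP is released from Rap1B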
Conditions: Rap1B-BODIPY-GDP nucleotide exchange, fluorescence; series mostly up to 154 µM
Procedure, shortened: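 Rap1B–BODIPY-GDP (250 nM) with 50 uM GDP; compounds pin-transferred to 9.74 nM–152 uM final (activator) or from 7.32 nM upwards (inhibitor). Fluorescence Ex/Em 480/540 nm read at 5 and 30 min, then after adding cAMP or buffer, at room temperature.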

Chain of Rap guanine nucleotide exchange factor 3 (Homo sapiens) (O95398 whole entry, looked up): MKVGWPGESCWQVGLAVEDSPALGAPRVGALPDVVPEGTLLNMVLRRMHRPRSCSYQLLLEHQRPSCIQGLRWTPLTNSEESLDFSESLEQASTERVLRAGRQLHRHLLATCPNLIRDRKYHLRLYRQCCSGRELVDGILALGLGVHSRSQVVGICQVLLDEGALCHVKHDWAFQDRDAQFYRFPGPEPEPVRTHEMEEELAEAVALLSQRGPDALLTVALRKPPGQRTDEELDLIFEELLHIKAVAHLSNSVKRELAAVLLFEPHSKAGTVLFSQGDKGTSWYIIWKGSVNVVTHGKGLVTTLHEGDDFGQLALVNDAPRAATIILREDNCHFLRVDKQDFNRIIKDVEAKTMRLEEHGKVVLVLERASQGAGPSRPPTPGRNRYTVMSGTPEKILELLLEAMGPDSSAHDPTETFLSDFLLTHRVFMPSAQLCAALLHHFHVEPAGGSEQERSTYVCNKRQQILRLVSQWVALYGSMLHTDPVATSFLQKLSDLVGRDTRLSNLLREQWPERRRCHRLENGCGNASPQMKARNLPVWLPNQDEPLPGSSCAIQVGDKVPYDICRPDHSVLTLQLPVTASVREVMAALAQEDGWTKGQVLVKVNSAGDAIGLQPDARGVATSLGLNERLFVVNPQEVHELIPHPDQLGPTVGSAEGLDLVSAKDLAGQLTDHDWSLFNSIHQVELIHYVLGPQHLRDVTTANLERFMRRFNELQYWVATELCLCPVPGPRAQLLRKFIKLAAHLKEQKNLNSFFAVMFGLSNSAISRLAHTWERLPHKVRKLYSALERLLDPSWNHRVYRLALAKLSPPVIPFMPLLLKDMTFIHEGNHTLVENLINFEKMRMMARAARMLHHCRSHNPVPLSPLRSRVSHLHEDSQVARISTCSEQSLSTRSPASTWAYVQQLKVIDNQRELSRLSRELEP

Structure (SMILES)	Potency	activity change, negative = inhibition
COC(=O)c1cccc(F)c1C(=O)c1cccc2ccccc12	inactive	
COc1ccc(-n2cc(-c3ccccc3)c3c(N4CCOCC4)ncnc32)cc1	inactive	
CNc1snc(C)c1C(=O)OCC(=O)Nc1ccc(C)cc1F	inactive	
COC(=O)c1ccc2nc(-c3ccc(OC)c(OC)c3)c(CC3CCCCC3)n2c1	inactive	
COc1ccc2ccc3c(c2c1)N=C[C@]1(O3)N(C)c2ccccc2C1(C)C	inactive	
CC(=O)O[C@H]1c2ccccc2-c2ccccc2[C@@H]1OC(C)=O		-14.6% [at 30.8 µM]
Cc1ccc(C23CC4CC(CC(C(=O)N(C)C)(C4)C2)C3)cc1	inactive	
Cc1nc(Nc2ccc(Br)cc2Br)c([N+](=O)[O-])c(=O)[nH]1	inactive	
COc1ccc(Cl)cc1NC(=O)CN1c2ccccc2CC1C (centres undefined)	inactive	
O=C(c1noc2c1CCc1ccccc1-2)N1CCCc2ccccc21	inactive	
COc1ccc(/C=C/C(=O)c2ccc(Cl)cc2)c(OC)c1	inactive	
COC(=O)[C@@H]1CC[C@@](C)(c2ccc(OC)cc2)C1(C)C		8.1% [at 30.8 µM]
COC(=O)c1ccc2nc(-c3ccc(Cl)cc3)c(Cc3cccc(F)c3)n2c1	inactive	
COC(=O)c1ccc2nc(-c3cccc(Br)c3)c(Cc3ccsc3)n2c1		-25% [at 30.8 µM]
CCCC[C@@H]1C=C(C(=O)O)[C@H](c2ccc(Cl)c(Cl)c2)N1S(=O)(=O)c1ccc(C)cc1	inactive	
COc1ccc(S(=O)(=O)Nc2ncccc2C)c2ccccc12	inactive	
COC(=O)c1ccc2nc(-c3ccc(F)cc3)c(Cc3cccc(F)c3)n2c1	inactive	
Cc1ccc(-c2nn3cnnc3c3ccccc23)cc1C		-44.9% [at 30.8 µM]
O=C(O)c1ccc(NC(=O)C(c2ccccc2)c2ccccc2)cc1	inactive	
CCn1c(=O)c(C(=O)NNS(=O)(=O)c2ccc(C)cc2)c(O)c2ccccc21	inactive	
CC(=O)Nc1ccc(NC(=O)C2Cc3c(-c4ccc5c(c4)OCO5)ccnc3O2)cc1 (centres undefined)	inactive	
COc1cnc(-c2ccccc2)nc1Sc1ccccc1	inactive	
Cc1ccc2cccc(Oc3nnnn3-c3ccccc3)c2n1	inactive	
COc1ccccc1N(C)c1cc2c(c3c1ccn3C)C1CCC2O1 (centres undefined)	inactive	
